SARS PLP yeast = inhibitors of SARS-CoV papain-like protease in yeast; S. cerevisiae expressing SARS-CoV PLpro, growth rescue; Potency, µM (top dose mostly 32.9 µM), inactives show top-dose activity, positive = growth rescue, usual class: activators; 330,000 compounds, 0.19% hits; calls by dose curve; further: 0% is about no effect; nearly all actives have a fitted effect of over 55% in size
AmpC no deterg = blocks E. coli AmpC beta-lactamase in detergent-free assay; AmpC nitrocefin hydrolysis, absorbance 480 nm, 0.0001% Triton; Potency, µM (series often up to 57.1 µM), inactives show at the highest dose activity change, negative = inhibition, usual class: inhibitors; AID 485341; 330,000 compounds, 0.52% hits; P00811;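 further: plate controls were no compound for no effect and no enzyme for full effect; nearly all actives have a fitted effect of over 20% in size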
Target sequence (P00811 whole entry, looked up): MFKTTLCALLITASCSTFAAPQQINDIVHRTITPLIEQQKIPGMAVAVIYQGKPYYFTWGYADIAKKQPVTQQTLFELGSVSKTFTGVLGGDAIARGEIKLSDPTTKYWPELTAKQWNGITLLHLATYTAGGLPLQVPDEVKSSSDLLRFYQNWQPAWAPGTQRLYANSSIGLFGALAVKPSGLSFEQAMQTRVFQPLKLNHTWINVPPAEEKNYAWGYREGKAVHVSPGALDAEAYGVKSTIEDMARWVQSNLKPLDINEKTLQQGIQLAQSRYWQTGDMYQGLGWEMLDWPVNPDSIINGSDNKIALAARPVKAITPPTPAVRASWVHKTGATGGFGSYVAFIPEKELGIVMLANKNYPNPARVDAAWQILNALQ
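20 mM phosphate pH 7.0 + 0.01% (detergent screen) or 0.0001% Triton X-100; 5.3 nM AmpC reagent; cpd preinc 15 min RT; nitrocefin (800 uM stock) to start; A480 q20 s × 4 min; Activity was normalised to no-enzyme and no-compound control wells.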
AmpC detergent = inhibitors of E. coli AmpC beta-lactamase with detergent; AID 485294; 370,000 compounds, 0.041% hits; Potency, µM (doses to about 114 µM), for inactives: top-dose activity change, negative = inhibition, actives largely listed as inhibitors; P00811; AmpC hydrolysis of nitrocefin, absorbance 480 nm, 0.01% Triton;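 further: 0% = no-compound wells and -100% = no-enzyme wells; nearly all actives have a fitted effect of over 25% in size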
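20 mM phosphate pH 7.0 + 0.01% (detergent screen) or 0.0001% Triton X-100; 5.3 nM AmpC reagent; cpd preinc 15 min RT; nitrocefin (800 uM stock) to start; A480 q20 s × 4 min; Activity was normalised to no-enzyme and no-compound control wells.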
Sm TGR block = S. mansoni TGR enzyme inhibition. purified TGR, DTNB reduction, TNB absorbance 405 nm. Potency, µM (series often up to 114 µM), for inactives: top-dose activity change, negative = inhibition, actives largely listed as inhibitors. 360,000 compounds, 3% hits; further: on the % scale 0 is the no-effect control and ±100 the full control effect; nearly all actives have a fitted effect of over 60% in size
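Kinetic colorimetric format: TGR-catalysed, NADPH-driven DTNB reduction monitored via TNB absorbance. Enzyme dispensed at 20 nM; compound exposure 15 min at room temperature before reaction start.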
Pf growth 96h = P. falciparum growth inhibition at 96 hours; P. falciparum luciferase reporter growth, 96 h; Potency, µM (top dose mostly 28.7 µM), without a hit: at the top dose activity change, negative = inhibition, actives largely listed as inhibitors; 320,000 compounds, 6.9% hits; AID 504834; further: on the % scale 0 is the no-effect control and ±100 the full control effect
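Plates of compound plus infected erythrocytes (2% hematocrit, 0.05% parasitemia final) incubate 96 hours, 37 C, 5% CO2. Detection reagent added; reduced luminescence from the parasites' luciferase reporter flags inhibition.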
Pf growth 48h = inhibits P. falciparum growth in the first generation, 48 h | P. falciparum luciferase growth in erythrocytes, 48 h | Potency, µM (doses to about 28.7 µM), inactives show top-dose activity change, negative = inhibition, hits mostly inhibitors | 310,000 compounds, 5.9% hits; further: on the % scale 0 is the no-effect control and ±100 the full control effect
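Luciferase-expressing P. falciparum in infected erythrocytes (2% hematocrit, 0.1% parasitemia final) in RPMI 1640/0.5% Albumax were exposed to compound for 48 hours at 37 C, 5% CO2; growth read as luminescence.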
An asterisk follows results filed as active; [ ] = remark or other dose. An excerpt weighted towards active compounds, which were near 12% of everything screened. Unless noted, the call rests on the fitted dose curve; in most records, active means well fitted curve in the direction sought with a large enough effect; inconclusive means small, poorly fitted or top-dose-only effect, or another doubt; inactive means no such curve, though single readings can be large; an effect the other way counts as inactive or inconclusive. Potency means the concentration at half of the fitted maximal effect.

O=S(=O)(c1cccs1)N1CCC(CO)(Cc2ccc(Cl)cc2)CC1 was read as SARS PLP yeast -2.1%, AmpC no deterg 10.0%, AmpC detergent 0.1%, Sm TGR block 8.4%, Pf growth 96h 0.738µM* and Pf growth 48h 25.2%.
Screening Cc1ccc(C(=O)CCS(=O)(=O)c2ccc(F)cc2)cc1 returned SARS PLP yeast -3.9%, AmpC no deterg -26.0%, AmpC detergent 4.8%, Sm TGR block 0.316µM*, Pf growth 96h 2.3% and Pf growth 48h 0.3%.
`Cc1cc(C(=O)Nc2ccccc2C(=O)O)ccc1NC(=O)COc1ccccc1Cl` gave SARS PLP yeast -1.9%, AmpC no deterg 0.1%, AmpC detergent 0.3%, Sm TGR block -22.5%, Pf growth 96h inconclusive and Pf growth 48h 0.3%.
For O=C(/C=C\c1ccco1)Nc1nc(-c2ccc3ccccc3c2)cs1 the results were SARS PLP yeast -2.5%, AmpC no deterg -39.7%, AmpC detergent -1.2%, Sm TGR block 0.7%, Pf growth 96h -2.2% and Pf growth 48h -17.6%.
For CCc1ccc(-c2csc3[n+]2CCN3C(C)=O)cc1 the results were SARS PLP yeast -29.7%, AmpC no deterg 27.3%, AmpC detergent -3.8%, Sm TGR block 0.7%, Pf growth 96h inconclusive and Pf growth 48h 2.94µM*.
`CCOC(=O)c1c(-c2cccs2)csc1NC(=O)c1ccncc1` gave SARS PLP yeast -8.9%, AmpC no deterg 4.5%, AmpC detergent -10.6%, Sm TGR block -14.1%, Pf growth 96h inconclusive and Pf growth 48h inconclusive.
`O=C(N/N=C/c1ccccc1O)c1cccc2ccccc12` gave SARS PLP yeast inconclusive, AmpC no deterg -51.8%, AmpC detergent -12.7%, Sm TGR block -13.2%, Pf growth 96h 213.9% and Pf growth 48h 11.7µM*.
For Cn1c(=O)c2c(nc(CN3CCN(C(=O)c4ccco4)CC3)n2CCc2ccccc2)n(C)c1=O the results were SARS PLP yeast -8.8%, AmpC no deterg 214.3%, AmpC detergent inconclusive, Sm TGR block -14.4%, Pf growth 96h 5.9% and Pf growth 48h inconclusive.
For CCOc1cc(/C=N/Nc2nc(-c3cccc(S(=O)(=O)N4CCCC4)c3)cs2)ccc1O the results were SARS PLP yeast 11.2%, AmpC no deterg -24.3%, AmpC detergent 1.5%, Sm TGR block 2.6%, Pf growth 96h 10.4µM* and Pf growth 48h 9.28µM*.
For Oc1ccc(N=Nc2ccc3c(c2)OCCO3)c2cccnc12 the results were SARS PLP yeast -6.9%, AmpC no deterg 34.8%, AmpC detergent -4.8%, Sm TGR block -25.3%, Pf growth 96h inconclusive and Pf growth 48h 1.04µM*.
For COc1ccc(C(NC(=O)c2ccco2)c2ccc(OC)c(OC)c2)cc1 (configuration not stated) the results were SARS PLP yeast -3.8%, AmpC no deterg 0.0%, AmpC detergent -12.4%, Sm TGR block 0.0% and Pf growth 48h -2.9%.
For O=C(O)c1ccc2c(c1)C(=O)/C(=C\c1ccco1)C2=O the results were SARS PLP yeast 0.1%, AmpC no deterg -22.3%, AmpC detergent 3.7%, Sm TGR block 7.08µM*, Pf growth 96h 11.7µM* and Pf growth 48h -12.8%.
Screening COC(=O)c1ccccc1S(=O)(=O)N1CCCC(c2nc3c(nnn3Cc3ccc(C)cc3)c(=O)[nH]2)C1 (configuration not stated) returned SARS PLP yeast 2.8%, AmpC no deterg 10.8%, AmpC detergent 1.8%, Sm TGR block 7.6%, Pf growth 96h inconclusive and Pf growth 48h inconclusive.
`CCOc1ccc(OCC)c(NS(=O)(=O)c2c(C(=O)N3CCCCCC3)c(C)n(C)c2C)c1` gave AmpC detergent -5.7% and Sm TGR block -7.3%.
CS(=O)(=O)c1ccc(C(=O)Nc2ccc(-c3nc4ccccc4[nH]3)cc2)cc1 was read as SARS PLP yeast 4.7%, AmpC no deterg -19.0%, AmpC detergent inconclusive, Sm TGR block -8.5%, Pf growth 96h -26.5% and Pf growth 48h 1.85µM*.
Screening O=C(COc1ccc2ccccc2c1CN1CCOCC1)N1CCc2ccccc21 returned SARS PLP yeast 5.0%, AmpC no deterg 109.0%, AmpC detergent -12.6%, Sm TGR block 7.4%[11.4 µM] and Pf growth 96h 10.4µM*.
Screening N#C/C(=C\C=C\c1ccccc1)C(=O)Nc1ccccc1 returned SARS PLP yeast -1.0%, AmpC no deterg -41.1%, AmpC detergent -2.8%, Sm TGR block -3.9%, Pf growth 96h 18.5% and Pf growth 48h 23.8%.
`Cc1ccc(-n2c(C)cc(/C=N/NC(=O)c3ccncc3)c2C)cc1` gave SARS PLP yeast 2.1%, AmpC no deterg -5.3%, AmpC detergent 0.5%, Sm TGR block 9.0%, Pf growth 96h inconclusive and Pf growth 48h inconclusive.
Screening O=[N+]([O-])c1cc(-c2ccc(/C=N\n3cnnc3)o2)cc([N+](=O)[O-])c1 returned SARS PLP yeast -2.7%, AmpC no deterg inconclusive, AmpC detergent 1.2%, Sm TGR block 39.8µM*, Pf growth 96h inconclusive and Pf growth 48h 7.38µM*.
O=c1[nH]c(C2CCCN(S(=O)(=O)c3ccccc3Cl)C2)nc2c1nnn2Cc1ccc(OC(F)(F)F)cc1 (configuration not stated) was read as AmpC detergent 19.6% and Sm TGR block 3.6%.
Screening Cc1cc(OCc2cc(C(=O)N(C)C(C)c3ccccn3)no2)cc(C)c1Cl (configuration not stated) returned SARS PLP yeast -22.5%, AmpC no deterg 118.2%, AmpC detergent -11.9%, Sm TGR block -14.3%, Pf growth 96h 5.0% and Pf growth 48h 6.5%.
Screening CCOc1c(C)cnc2c1c(=O)n(Cc1c(F)cccc1Cl)c(=O)n2C returned SARS PLP yeast -10.1%, AmpC no deterg 27.2%, AmpC detergent -6.4%, Sm TGR block -4.6%, Pf growth 96h -1.1% and Pf growth 48h -10.7%.
Screening C#CCOCCOCCOCCNc1nc(N2CCN(C(=O)CCCCCCCCCCNC(=O)Cn3cc(C[C@@H](C)O)nn3)CC2)nc(N2CCN(C(=O)CCCCCCCCCCNC(=O)[C@@H](CCSC)n3cc(CCO)nn3)CC2)n1 returned SARS PLP yeast -0.8%, AmpC no deterg 245.9%, AmpC detergent inconclusive, Sm TGR block -5.6%, Pf growth 96h 0.147µM* and Pf growth 48h 0.185µM*.
`O=C(NC1CCCC1)C(=O)N(Cc1cccnc1)C(C(=O)NC1CCCC1)c1ccco1` (configuration not stated) gave SARS PLP yeast -0.4%, AmpC no deterg -9.9%, AmpC detergent 3.7%, Pf growth 96h -8.7% and Pf growth 48h -18.2%.
`Cc1oc(-c2cccc(Cl)c2)nc1CN1CCC(C(=O)NCc2ccc(F)cc2)CC1` gave AmpC detergent 6.7% and Sm TGR block 6.7%.
Screening N#Cc1nc(Cc2cccc3ccccc23)oc1NCc1ccco1 returned SARS PLP yeast -10.8%, AmpC no deterg -38.6%, AmpC detergent -16.0%, Sm TGR block inconclusive, Pf growth 96h inconclusive and Pf growth 48h inconclusive.

Screening data: PubChem, National Center for Advancing Translational Sciences (NCATS)
